Reference: PubChem BioAssay (Tox21)
Values joined by “and” are separate entries in the source; they are usually repeats but may differ in a detail not shown here. Equal entries are not always repeated. Records with an inconclusive call do not appear. More than one record can exist for a structure, and the calls need not agree. Active and inactive are the calls of the source. Unless noted, calls come from the whole dose curve; as a rule, active = well fitted curve in the direction sought with a large enough effect in the repeat runs; inconclusive = weak or mixed curves; inactive = no such curve, though single readings can be large; an effect the other way counts as inactive or inconclusive.

Legend:
[1] = qHTS assay to identify small molecule antagonists of the glucocorticoid receptor (GR) signaling pathway - cell viability counter screen (AID 720693); note: nearly all actives have a fitted effect of over 55% in size; note: potency is the fitted concentration of half-maximal effect
[2] = qHTS assay for identifying genotoxic compounds that show differential cytotoxicity against isogenic chicken DT40 cell lines with known DNA damage response pathways - wild type cell line (AID 743012); note: nearly all actives have a fitted effect of over 60% in size; note: potency is the fitted concentration of half-maximal effect
Summary of the method: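 Cytotoxicity in repair-proficient parental chicken DT40 cells serves as the comparator for Rad54/Ku70- and Rev3-deficient lines. Cells were exposed to compounds for 40 h at 37 C/5% CO2, and ATP-based luminescence (CellTiter-Glo) measured viability.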

[3] = qHTS assay for identifying genotoxic compounds that show differential cytotoxicity against isogenic chicken DT40 cell lines with known DNA damage response pathways - Rev3 mutant cell line (AID 743014); note: nearly all actives have a fitted effect of over 55% in size; note: potency is the fitted concentration of half-maximal effect
[4] = qHTS assay for identifying genotoxic compounds that show differential cytotoxicity against isogenic chicken DT40 cell lines with known DNA damage response pathways - Rad54/Ku70 mutant cell line (AID 743015); note: nearly all actives have a fitted effect of over 60% in size; note: potency is the fitted concentration of half-maximal effect
[5] = qHTS assay to identify small molecule antagonists of the thyroid receptor (TR) signaling pathway - cell viability counter screen (AID 743064); note: nearly all actives have a fitted effect of over 50% in size; note: potency is the fitted concentration of half-maximal effect
Summary of the method: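 Plate GH3.TRE-Luc cells; incubate 4 h at 37 °C; add compound, then T3 to 1 nM final; incubate 23.5 h; add CellTiter-Fluor; incubate 30 min at 37 °C, 5% CO2; read fluorescence.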

[6] = qHTS assay to identify small molecule antagonists of the androgen receptor (AR) signaling pathway using the MDA cell line - cell viability counter screen (AID 743041; note: nearly all actives have a fitted effect of over 45% in size; note: potency is the fitted concentration of half-maximal effect)
Summary of the method: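 Viability read by CellTiter-Fluor fluorescence in the same wells as the antagonist screen, added after 15.5 h of a 16 h, 37C exposure. Human breast carcinoma MDA-kb2 AR-luc cells, compounds co-dosed with agonist R1881.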

[7] = qHTS assay to identify small molecule antagonists of the androgen receptor (AR) signaling pathway - cell viability counter screen (AID 743033; note: nearly all actives have a fitted effect of over 45% in size; note: potency is the fitted concentration of half-maximal effect)
[8] = molecular target: Androgen receptor (Homo sapiens) (UniProt P10275); experiment: qHTS assay to identify small molecule agonists of the androgen receptor (AR) signaling pathway using the MDA cell line (AID 743040; note: nearly all actives have a fitted effect of over 20% in size)
Sequence of Androgen receptor (Homo sapiens) (P10275 whole entry, looked up): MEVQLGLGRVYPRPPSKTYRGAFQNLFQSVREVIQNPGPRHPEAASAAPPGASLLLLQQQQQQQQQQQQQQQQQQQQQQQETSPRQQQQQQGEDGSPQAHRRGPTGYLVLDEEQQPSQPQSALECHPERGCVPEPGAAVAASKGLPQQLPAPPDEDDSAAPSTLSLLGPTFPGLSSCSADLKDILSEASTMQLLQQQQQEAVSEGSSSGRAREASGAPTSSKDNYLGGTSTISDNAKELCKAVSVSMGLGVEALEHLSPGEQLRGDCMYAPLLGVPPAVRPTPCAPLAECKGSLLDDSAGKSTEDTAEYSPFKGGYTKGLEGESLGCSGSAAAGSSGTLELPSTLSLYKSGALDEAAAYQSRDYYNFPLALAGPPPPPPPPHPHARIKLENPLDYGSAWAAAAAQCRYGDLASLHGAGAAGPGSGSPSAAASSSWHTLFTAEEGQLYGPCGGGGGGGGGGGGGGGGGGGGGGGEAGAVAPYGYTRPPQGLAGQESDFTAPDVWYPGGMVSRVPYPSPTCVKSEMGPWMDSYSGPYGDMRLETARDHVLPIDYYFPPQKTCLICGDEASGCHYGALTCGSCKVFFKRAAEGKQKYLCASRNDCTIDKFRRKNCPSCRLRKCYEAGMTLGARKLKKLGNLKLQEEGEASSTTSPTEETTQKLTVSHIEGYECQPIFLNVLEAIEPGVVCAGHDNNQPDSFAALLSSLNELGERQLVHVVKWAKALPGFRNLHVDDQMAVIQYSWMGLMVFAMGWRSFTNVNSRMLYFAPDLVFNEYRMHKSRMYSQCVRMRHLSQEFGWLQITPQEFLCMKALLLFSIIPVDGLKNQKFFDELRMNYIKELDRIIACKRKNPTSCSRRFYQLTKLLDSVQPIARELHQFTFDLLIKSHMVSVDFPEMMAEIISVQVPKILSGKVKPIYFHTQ
Summary of the method: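 Luciferase agonist assay: 16 h compound exposure at 37C without CO2 in MDA-kb2 AR-luc cells, whose MMTV promoter responds to both AR and GR. Luminescence measured after 30 min room-temperature incubation with ONE-Glo.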

[9] = molecular target: Androgen receptor (Homo sapiens) (UniProt P10275); experiment: qHTS assay to identify small molecule antagonists of the androgen receptor (AR) signaling pathway using the MDA cell line (AID 743042; note: nearly all actives have a fitted effect of over 55% in size; note: potency is the fitted concentration of half-maximal effect)
Summary of the method: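 Antagonist mode: compounds plus R1881 agonist added to MDA-kb2 AR-luc cells, incubated 16 h at 37C. Luciferase reporter luminescence quantified, with multiplexed CellTiter-Fluor readout for cell viability.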

[10] = molecular target: Androgen receptor (Homo sapiens) (UniProt P10275); experiment: qHTS assay to identify small molecule agonists of the androgen receptor (AR) signaling pathway (AID 743036; active = well fitted activation curve with a large enough effect in the signal ratio in the repeat runs, with a control signal flat, not every such curve was filed as active; the % refers to the signal ratio)
Summary of the method: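 Reporter line: GeneBLAzer AR-UAS-bla-GripTite (HEK293). Steps: plate cells, 4 h rest, add compounds, 16 h at 37C, add LiveBLAzer B/G substrate, 2 h at RT, read fluorescence.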
% is set by controls: 0 for no effect and ±100 for the full control effect.

CN1CCN(Cc2cc(-c3ccc4[nH]c(=O)oc4c3)co2)[C@@H](c2ccc(F)cc2)C1
inactive: Potency [1]
active: Potency [2] 14.8 µM | Potency [3] 16.6 µM | Potency [4] 14.8 µM | Potency [5] 46.7 µM

OC12N=C(c3ccccc3)SC1Cc1cc(Cl)ccc12 (stereo not drawn)
active: Potency [2] 68.6 µM | Potency [3] 68.6 µM | Potency [4] 43.3 µM
inactive: Potency [1] | Potency [6]

O[C@@H]([C@H](O)[C@H](O)CBr)[C@H](O)CBr
inactive: Potency [1] | Potency [2] | Potency [3] | Potency [4] | Potency [7] | Potency [6] | Potency [5]

O=C(O)[C@H](O)[C@@H](O)[C@H](O[C@@H]1O[C@H](CO)[C@H](O)[C@H](O)[C@H]1O)[C@H](O)CO
inactive: Potency [1] | Potency [2] | Potency [3] | Potency [4] | Potency [7] | Potency [5]

CCCCOC(=O)CC
inactive: Potency [1] | Potency [2] | Potency [3] | Potency [4] | Potency [7] | Potency [6] | Potency [5]

CCCCCCCCCCCCOCCOCCOCCOCCOCCOCCOCCOCCOCCO
active: Potency [1] 23.9 µM | Potency [2] 2.98 µM | Potency [3] 5.96 µM | Potency [4] 5.96 µM | Potency [5] 9.44 µM
inactive: Potency [7]

Cc1cc(=O)oc2cc(O)cc(O)c12
inactive: Potency [1] | Potency [2] | Potency [3] | Potency [7] | outcome [8] | Potency [9]

CCc1ccc(Br)cc1
inactive: Potency [1] | Potency [2] | Potency [3] | Potency [4] | Potency [7] | Potency [6] | Potency [5]

O=C(/C=C/c1ccc(O)c(O)c1)O[C@@H](C(=O)O)[C@@H](OC(=O)/C=C/c1ccc(O)c(O)c1)C(=O)O
inactive: Potency [1] | Potency [2] | Potency [3] | Potency [4] | Potency [7] | Potency [5]

C[C@@H](O)[C@H](N)C(=O)O
inactive: Potency [1] | Potency [2] | Potency [3] | Potency [4] | Potency [7] | Potency [6] | Potency [5]

CC(C)CCOC(=O)/C=C/c1ccccc1
inactive: Potency [1] | Potency [2] | Potency [3] | Potency [4] | Potency [7] | Potency [5]

CCCCNS(=O)(=O)c1ccc(C)cc1
inactive: Potency [1] | Potency [2] | Potency [3] | Potency [4] | Potency [7] | Potency [5]

O=C(O)O
inactive: viability change, negative = cytotoxic [1] 4.34% [at 7.04 µM] | activity change, negative = cytotoxicity [2] -8.76% [at 8.52 µM] | activity, negative = cytotoxicity [3] -2.82% [at 8.53 µM] | activity change, negative = cytotoxicity [4] -2.06% [at 8.55 µM] | activity change, negative = cytotoxicity [7] -8.19% [at 7.04 µM] | activity change, negative = cytotoxic [5] -0.346% [at 8.44 µM]

C=C(C)C(=O)OCCCCCCCCCC
inactive: Potency [1] | Potency [2] | Potency [3] | Potency [4] | Potency [5]

Cc1ccc(O)c(N)c1
inactive: Potency [1] | Potency [7]
active: Potency [2] 54.5 µM | Potency [3] 54.5 µM | Potency [4] 61.2 µM | Potency [5] 30.7 µM

CCCCC/C=C\C/C=C\CCCCCCCC(=O)O
inactive: Potency [1] | Potency [2] | Potency [3] | Potency [7] | Potency [5]
inactive and 54.5 µM (active): Potency [4]

CCC(CC)C(C)CCOC(C)=O (stereo not drawn)
inactive: Potency [1] | Potency [2] | Potency [3] | Potency [7] | Potency [6]

Cc1ccc(C(C)C)cc2c(C)ccc1-2
inactive: Potency [1] | Potency [2] | Potency [3] | Potency [4] | Potency [7] | Potency [6] | Potency [5]

CC(C)(C)NSc1nc2ccccc2s1
inactive: Potency [1] | Potency [2] | Potency [3] | Potency [4] | outcome [8] | Potency [6] | Potency [9] | Potency [5]

COc1cccc2c1C(=O)c1c(O)c3c(c(O)c1C2=O)C[C@@](O)(C(C)=O)C[C@@H]3O[C@H]1C[C@H](N)[C@H](O)[C@H](C)O1
active: Potency [1] 7.56 µM and 2.2 µM | Potency [2] 23.7 nM and 21.8 nM | Potency [3] 37.6 nM and 12.3 nM | Potency [4] 10.6 nM and 2.4 nM | Potency [7] 22 µM | Potency [6] 54.8 µM | Potency [5] 1.06 µM and 218 nM

Nc1ccc(C(=O)O)c(O)c1
inactive: Potency [1] | Potency [2] | Potency [3] | Potency [7] | Potency [10] | outcome [8] | Potency [9]

O=C(O)Cc1ccccc1Nc1c(Cl)cccc1Cl
inactive: Potency [1] | Potency [2] | Potency [7] | Potency [10] | outcome [8] | Potency [6] | Potency [9] | Potency [5]
inactive and 61.1 µM (active): Potency [3]

COc1c(C)c2c(c(O)c1C/C=C(\C)CCC(=O)OCCN1CCOCC1)C(=O)OC2
active: Potency [2] 0.531 µM | Potency [3] 0.422 µM | Potency [4] 0.422 µM | Potency [5] 1.68 µM
inactive: Potency [1] | outcome [8] | Potency [6] | Potency [9]

Cc1nc(-c2ccc(Cl)cc2)oc1COC(C)(C)C(=O)O
inactive: Potency [1] | Potency [2] | Potency [3] | Potency [4] | Potency [7] | Potency [6] | Potency [5]

OCC(F)(F)F
inactive: Potency [1] | Potency [2] | Potency [4] | Potency [7] | Potency [6]

CCN(CCN)c1cccc(C)c1
inactive: Potency [1] | Potency [4] | Potency [7] | Potency [6]
69.2 µM (active) and inactive: Potency [2]

CCC(C)(CCC(C)C)C(=O)[O][Sn]([CH3])([CH3])[O]C(=O)C(C)(CC)CCC(C)C (stereo not drawn)
inactive: Potency [1] | Potency [4] | Potency [7] | Potency [6]
active: Potency [2] 54.5 µM

Cc1nc2n(c(=O)c1CCN1CCC(c3noc4cc(F)ccc34)CC1)CCCC2
inactive: Potency [1] | Potency [4] | Potency [7] | Potency [6]
active: Potency [2] 9.44 µM

Nc1cc(Cl)c(O)c(Cl)c1
inactive: Potency [1] | Potency [7] | outcome [8] | Potency [6] | Potency [9]
active: Potency [2] 10.9 µM | Potency [4] 24.3 µM

O=C(/C=C/c1ccccc1)OC/C=C/c1ccccc1
active: Potency [2] 17.2 µM | Potency [4] 13.7 µM
inactive: Potency [1] | Potency [7] | Potency [10] | outcome [8] | Potency [6] | Potency [9] | Potency [5]

Nc1nc(N)nc(-c2cc(Cl)ccc2Cl)n1
inactive: Potency [1] | Potency [2] | Potency [3] | Potency [7] | Potency [6] | Potency [5]

CCCCCCOC(=O)C(C)CC (stereo not drawn)
inactive: Potency [1] | Potency [2] | Potency [4] | Potency [7] | Potency [10] | outcome [8] | Potency [6] | Potency [9] | Potency [5]

CN(C)c1ccc(C(=C2C=CC(=[N+](C)C)C=C2)c2ccc(N(C)C)cc2)cc1
inactive: outcome [8]
active: Potency [1] 6.01 µM and 3.45 µM and 9.77 µM | Potency [2] 335 nM and 542 nM and 193 nM | Potency [4] 422 nM and 483 nM and 193 nM | Potency [7] 1.69 µM and 1.37 µM and 347 nM | Potency [6] 3.35 µM and 7.66 µM and 4.33 µM | Potency [9] 2.37 µM and 859 nM and 864 nM
